In the supplement of paper PMC9135407:
Values joined by “and” are separate entries in the source; they are usually repeats but may differ in a detail not shown here. Equal entries are not always repeated. Structures can show the parent of a compound that is named as a salt. Screen size: about 5,800 compounds; about 620 (11%) showed activity. The entries come from a sample that favours actives as a whole. Values without a mark were called inactive.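 The calls were made as follows: active = score above a cut-off or among the top three wells of a plate; in these data no inactive exceeds 0.85.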

System: primary human hepatic stellate cells (donor 1)
Assay: scaled lipid accumulation score (0 = DMSO-like, 1 = nortriptyline-like); higher = stronger HSC inactivation (lipid re-accumulation), active = hit call of the paper
Conditions: 48 h
[1] = library stock concentration: 10 mM
[2] = library stock concentration: 1 mM

C[C@]12CC[C@H]3[C@@H](CCC4=CC(=O)CC[C@@]43C)[C@@H]1CC[C@@H]2O [Testosterone]
scaled lipid accumulation score (library stock concentration: 6.9 mM): 0.032
scaled lipid accumulation score [1]: 0.108 and 0.479

Oc1cc2c(cc1O)[C@H]1c3ccccc3CN[C@@H]1CC2 (racemic) [Dihydrexidine hydrochloride]
scaled lipid accumulation score [1]: 0.823

CCCC[N+]1(C)[C@@H]2C[C@@H](OC(=O)[C@H](CO)c3ccccc3)C[C@H]1[C@@H]1O[C@@H]12 (single isomer, unassigned; (-)) [(-)-Scopolamine,n-Butyl-, bromide]
scaled lipid accumulation score [1]: ≤ 0

CC(N)Cc1c[nH]c2ccc(OCc3cccs3)cc12.Cl (stereo not drawn) [BW 723C86 hydrochloride]
scaled lipid accumulation score [1]: 1.3 (active)

CC(N)Cc1c[nH]c2ccc(O)cc12 (stereo not drawn)
scaled lipid accumulation score [1]: ≤ 0

CC(N)Cc1c[nH]c2ccc(OCc3cccs3)cc12.Cl (stereo not drawn)
scaled lipid accumulation score [1]: 1.18 (active)

CC(N)Cc1c[nH]c2ccc(O)cc12 (stereo not drawn) [alpha-Methyl-5-hydroxytryptamine maleate]
scaled lipid accumulation score [1]: ≤ -0.055

CCCCCCCCCOc1ccc2[nH]cc(CCN)c2c1 [5-Nonyloxytryptamine]
scaled lipid accumulation score (library stock concentration: 9.9 mM): 0.5

CNCCc1c[nH]c2ccc(O)cc12 [N-omega-Methyl-5-hydroxytryptamine oxalate salt]
scaled lipid accumulation score [1]: ≤ -0.055

CC(N)Cc1c[nH]c2ccc(OCc3cccs3)cc12 (stereo not drawn)
scaled lipid accumulation score [2]: 0.315

CN1CCC2=C[C@H](O)[C@H]3OC(=O)c4cc5c(cc4[C@H]3[C@@H]21)OCO5 [Hippeastrine hydrobromide]
scaled lipid accumulation score: ≤ 0

O=S(=O)(c1c(O)c(Cl)cc(Cl)c1Cl)c1c(O)c(Cl)cc(Cl)c1Cl [p38 MAP Kinase Inhibitor IV]
scaled lipid accumulation score (library stock concentration: 3.33 mM): ≤ 0

CCCCC/C=C\C/C=C\C/C=C\C/C=C\CCCC(=O)NCCS(=O)(=O)O [N-Arachidonoyl Taurine]
scaled lipid accumulation score [2]: 0.01

O=C1C2CCN(CC2)C1(CO)CO [listing 1 of 2 here]
scaled lipid accumulation score (library stock concentration: 27 mM): 0.911 (active)

O=C1C2CCN(CC2)C1(CO)CO [listing 2 of 2 here]
scaled lipid accumulation score [2]: ≤ 0
scaled lipid accumulation score [1]: 0.045

CC(=O)C1=C(O)[C@@H]2[C@H]3c4c[nH]c5cccc(c45)C[C@H]3C(C)(C)N2C1=O [Cyclopiazonic acid]
scaled lipid accumulation score (library stock concentration: 14.9 mM): 0.019

CC(=O)C1=C(O)[C@@H]2[C@H]3c4c[nH]c5cccc(c45)C[C@H]3C(C)(C)N2C1=O [Cyclopiazonic Acid]
scaled lipid accumulation score [1]: 0.021

BrC1C(Br)C(Br)C(Br)C(Br)C1Br (stereo not drawn) [1,2,3,4,5,6-Hexabromocyclohexane]
scaled lipid accumulation score [1]: ≤ -0.001

CC1=C2C[C@H]3[C@@H](CC=C4C[C@@H](O)CC[C@@]43C)[C@@H]2CC[C@]12O[C@@H]1C[C@H](C)CN[C@H]1[C@H]2C [Cyclopamine]
scaled lipid accumulation score (library stock concentration: 12.1 mM): 0.19

COC(=O)/C=C/C(=O)N[C@@H]1CC[C@@]2(O)[C@H]3Cc4ccc(O)c5c4[C@@]2(CCN3CC2CC2)[C@H]1O5
scaled lipid accumulation score [1]: 0.325

CC1=NCCc2c1[nH]c1cc(O)ccc21.Cl.O.O [Harmalol hydrochloride dihydrate]
scaled lipid accumulation score: 0.979 (active)

COc1ccc2c3c([nH]c2c1)C(C)=NCC3 [Harmaline hydrochloride dihydrate]
scaled lipid accumulation score: 0.371

CC1=NCCc2c1[nH]c1cc(O)ccc21 [Harmalol hydrochloride]
scaled lipid accumulation score [1]: ≤ 0

COc1ccc2c3c([nH]c2c1)C(C)=NCC3 [Harmaline]
scaled lipid accumulation score [1]: 0.389

COC1=C[C@@H]2C3=C([C@@H]2C1=O)[C@@H](NC(C)=O)CCc1cc(OC)c(OC)c(OC)c13 [Lumicolchicine gamma]
scaled lipid accumulation score: ≤ 0

c1ccc(C2CNCc3ccccc32)cc1 (stereo not drawn) [4-Phenyl-1,2,3,4-tetrahydroisoquinoline hydrochloride]
scaled lipid accumulation score [1]: 0.217

Cl.Cl.Fc1ccc(C(OCCN2CCN(CCCc3ccccc3)CC2)c2ccc(F)cc2)cc1 [listing 1 of 2 here]
scaled lipid accumulation score: 0.864 (active)

Fc1ccc(C(OCCN2CCN(C/C=C/c3ccccc3)CC2)c2ccc(F)cc2)cc1
scaled lipid accumulation score [1]: 0.507

Fc1ccc(C(OCCN2CCN(CCCc3ccccc3)CC2)c2ccc(F)cc2)cc1
scaled lipid accumulation score [1]: ≤ -0.061

Cl.Cl.Fc1ccc(C(OCCN2CCN(CCCc3ccccc3)CC2)c2ccc(F)cc2)cc1 [listing 2 of 2 here]
scaled lipid accumulation score [1]: 0.942 (active)

c1ccc(CCCN2CCN(CCOC(c3ccccc3)c3ccccc3)CC2)cc1
scaled lipid accumulation score [1]: ≤ -0.07 and 0.566

Clc1ccc(C(OCCN2CCCCC2)c2ccccc2)cc1 (stereo not drawn) [Cloperastine hydrochloride]
scaled lipid accumulation score: 0.488
scaled lipid accumulation score [1]: 0.544

CC(N)Cc1cccc(C(F)(F)F)c1 (single isomer, unassigned; (+)) [(+)-Norfenfluramine hydrochloride]
scaled lipid accumulation score [1]: 0.072

CC(=O)[O][Hg][c]1ccccc1 [Phenylmercuric acetate]
scaled lipid accumulation score (library stock concentration: 5.9 mM): 0.512
scaled lipid accumulation score [1]: 0.358

O=[N+]([O-])OCC(CO[N+](=O)[O-])O[N+](=O)[O-] [Nitroglycerin]
scaled lipid accumulation score (library stock concentration: 8.8 mM): 0.395

CCCCC/C=C\C/C=C\C/C=C\C/C=C\CCCC(=O)NCCc1ccc(O)c(O)c1 [N-Arachidonoyl Dopamine]
scaled lipid accumulation score [2]: ≤ 0

CCCCC/C=C\C/C=C\C/C=C\C/C=C\CCCC(=O)N[C@H](C)COP(=O)(O)O [R-1 Methanandamide Phosphate]
scaled lipid accumulation score [2]: ≤ 0

Cc1[nH]c2ccc(Cl)cc2c1C1=CCNCC1.Cl
scaled lipid accumulation score [1]: 1.1 (active)

C#CCOC(=O)C1=CCCN(C)C1 [Arecaidine propargyl ester hydrobromide]
scaled lipid accumulation score [1]: ≤ 0

C#CCOC(=O)C1=CCCN(C)C1 [Arecaidine propargyl ester tosylate]
scaled lipid accumulation score [1]: ≤ 0

C[C@]12CCC(=O)C=C1CC[C@@H]1[C@@H]2CC[C@@]2(C)[C@H]1CC[C@]2(C)O [Methyltestosterone]
scaled lipid accumulation score [1]: 0.073

COc1ccc2c(c1)[nH]c1c(C)nccc12 [Harmine] [listing 1 of 2 here]
scaled lipid accumulation score (library stock concentration: 9.4 mM): 0.851 (active)

Cc1nccc2c1[nH]c1ccccc12 [Harmane hydrochloride]
scaled lipid accumulation score: 0.089

COc1ccc2[nH]c3c(c2c1)CCN=C3C [Methoxy-6-harmalan]
scaled lipid accumulation score: 0.039

COc1ccc2c(c1)[nH]c1c(C)nccc12 [Harmine] [listing 2 of 2 here]
scaled lipid accumulation score [2]: 0.141
scaled lipid accumulation score [1]: 0.762

COc1ccc2c(c1)[nH]c1c(C)nccc12.Cl [Harmine hydrochloride]
scaled lipid accumulation score: 0.89 (active)

Cc1nccc2c1[nH]c1ccccc12 [Harmane]
scaled lipid accumulation score [1]: 0.671

Cc1nccc2c1[nH]c1cc(O)ccc12 [Harmol hydrochloride]
scaled lipid accumulation score [1]: ≤ 0
